The subject of assay [1] is Plasmodium falciparum Sir2 (PF13_0152, Sir2A). Nature of the assay: pfSir2 binders on small-molecule microarrays, primary screen, biochemical, small-molecule microarray, 635 nm fluorescence (AID 1098).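 Further: score merges spot fluorescence intensity with its signal-to-noise ratio.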 The settings on record: small-molecule microarray binding, fluorescence 635 nm; higher = more signal.
Assay [2] can be described thus: small-molecule microarray binders of probe aDKK1, primary screen, biochemical, biotinylated probe, 635/667 nm fluorescence (AID 1099).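 Further: score merges 667nm spot fluorescence with signal to noise across triplicate slides.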 The settings on record: higher = more signal.
Assay [3] in a line: small-molecule microarray binders of probe aCHRDL2, primary screen, biochemical, biotinylated probe, 635/667 nm fluorescence (AID 1100). The settings on record: higher = more signal.
The nature of assay [4]: splicing luciferase reporter signal modulators, primary screen, spliceosome inhibition project, cell-based, HEK293, splice +/- reporter (AID 1101).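 Further: HEK293 cells carrying a splicing-competent luciferase reporter gene; test concentration not given here.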 The settings on record: luminescence, 24 h, higher = more signal, called active from +8 up or from −8 down.
The target of assay [5] is Fibroblast growth factor 10 (Homo sapiens) (UniProt O15520). The experiment in a line: FGF10 binders on small-molecule microarrays, primary screen, biochemical, small-molecule microarray, 635 nm fluorescence (AID 1102). The settings on record: FGF10 binding, fluorescence 635 nm, higher = more signal.
Chain of Fibroblast growth factor 10 (Homo sapiens) (O15520 whole entry, looked up): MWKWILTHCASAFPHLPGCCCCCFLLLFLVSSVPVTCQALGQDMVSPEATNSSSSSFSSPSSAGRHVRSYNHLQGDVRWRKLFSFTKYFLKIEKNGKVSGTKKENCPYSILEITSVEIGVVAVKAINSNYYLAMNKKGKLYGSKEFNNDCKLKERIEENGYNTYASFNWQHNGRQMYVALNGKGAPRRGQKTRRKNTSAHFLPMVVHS
Assay [6] has as its system glycogen synthase kinase-3 (GSK3A per assay name; protocol says GSK3B). Nature of the assay: GSK3 binders on small-molecule microarrays, primary screen, biochemical, small-molecule microarray, 635 nm fluorescence, GSK3A (AID 1103). Further: the record names both GSK3A and GSK3B. The settings on record: small-molecule microarray binding, fluorescence 635 nm; higher = more signal.
For assay [7], the target named is Epidermal growth factor receptor (Homo sapiens) (UniProt P00533). Nature of the assay: EGFR binders on small-molecule microarrays, primary screen, biochemical, small-molecule microarray, 635 nm fluorescence (AID 1104).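 Further: score merges 667 nm emission intensity with spot signal to noise over triplicate slides.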 The settings on record: EGFR binding, higher = more signal.
Chain of Epidermal growth factor receptor (Homo sapiens) (P00533 whole entry, looked up): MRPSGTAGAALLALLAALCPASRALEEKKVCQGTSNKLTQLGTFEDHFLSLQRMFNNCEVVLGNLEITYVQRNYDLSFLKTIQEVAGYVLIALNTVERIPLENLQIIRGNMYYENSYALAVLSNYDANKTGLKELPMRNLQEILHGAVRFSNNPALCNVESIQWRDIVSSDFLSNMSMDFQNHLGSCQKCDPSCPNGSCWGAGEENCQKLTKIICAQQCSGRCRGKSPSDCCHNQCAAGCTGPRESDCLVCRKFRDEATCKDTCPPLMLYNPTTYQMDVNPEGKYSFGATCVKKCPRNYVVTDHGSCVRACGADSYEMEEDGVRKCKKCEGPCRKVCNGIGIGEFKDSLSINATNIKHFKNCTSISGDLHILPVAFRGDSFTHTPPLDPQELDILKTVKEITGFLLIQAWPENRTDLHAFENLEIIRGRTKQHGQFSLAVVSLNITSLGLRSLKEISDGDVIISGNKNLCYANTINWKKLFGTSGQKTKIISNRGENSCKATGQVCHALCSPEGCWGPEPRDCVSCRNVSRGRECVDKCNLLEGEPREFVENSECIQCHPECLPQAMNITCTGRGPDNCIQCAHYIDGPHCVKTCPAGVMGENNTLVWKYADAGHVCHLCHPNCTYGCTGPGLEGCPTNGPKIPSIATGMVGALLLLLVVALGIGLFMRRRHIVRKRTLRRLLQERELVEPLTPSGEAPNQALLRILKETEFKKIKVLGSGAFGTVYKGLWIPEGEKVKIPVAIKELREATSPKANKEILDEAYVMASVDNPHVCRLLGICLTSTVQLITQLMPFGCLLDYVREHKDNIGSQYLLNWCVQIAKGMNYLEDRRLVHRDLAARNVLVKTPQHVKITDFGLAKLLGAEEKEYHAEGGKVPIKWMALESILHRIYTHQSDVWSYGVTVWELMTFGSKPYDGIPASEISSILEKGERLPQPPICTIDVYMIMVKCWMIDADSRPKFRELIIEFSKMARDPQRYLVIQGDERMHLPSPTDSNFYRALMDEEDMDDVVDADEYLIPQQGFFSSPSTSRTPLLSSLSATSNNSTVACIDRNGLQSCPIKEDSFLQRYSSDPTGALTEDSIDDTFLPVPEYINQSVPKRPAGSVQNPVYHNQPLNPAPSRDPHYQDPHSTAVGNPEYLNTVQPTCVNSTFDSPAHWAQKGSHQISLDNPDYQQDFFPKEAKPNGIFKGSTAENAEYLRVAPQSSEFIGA
For assay [8], the target named is Follistatin-related protein 3 (Homo sapiens) (UniProt O95633). Nature of the assay: FSTL3 binders on small-molecule microarrays, primary screen, biochemical, small-molecule microarray, 635 nm fluorescence (AID 1105).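 Further: score merges emission near 667 nm and signal to noise per printed spot across three slides.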 The settings on record: FSTL3 binding, higher = more signal.
Chain of Follistatin-related protein 3 (Homo sapiens) (O95633 whole entry, looked up): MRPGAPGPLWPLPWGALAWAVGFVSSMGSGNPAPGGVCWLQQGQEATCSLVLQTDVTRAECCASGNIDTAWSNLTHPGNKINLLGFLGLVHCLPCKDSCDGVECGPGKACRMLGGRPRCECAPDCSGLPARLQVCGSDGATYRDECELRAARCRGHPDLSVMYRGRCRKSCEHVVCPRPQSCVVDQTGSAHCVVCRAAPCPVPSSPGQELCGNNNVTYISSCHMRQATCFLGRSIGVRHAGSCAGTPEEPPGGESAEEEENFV
Assay [9] has as its target Dickkopf-related protein 1 (Homo sapiens) (UniProt O94907). The experiment in a line: DKK1 binders on small-molecule microarrays, primary screen, biochemical, small-molecule microarray, 635 nm fluorescence scan (AID 1106).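 Further: score merges emission near 667 nm with signal to noise over three replicate slides.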 The settings on record: DKK1 binding, higher = more signal.
The subject of assay [10] is Inhibin beta A chain (activin A). Nature of the assay: INHBA (activin A) binders on microarrays, primary screen, biochemical, small-molecule microarray, 635 nm fluorescence scan (AID 1107).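 Further: mouse activin A protein probed at 4.33 µg/mL on printed slides; score merges bound-protein fluorescence near 667 nm with spot signal-to-noise.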 The settings on record: small-molecule microarray binding, higher = more signal.
Assay [11] concerns Human papillomavirus type 1a protein E7 (residues 44-93). Nature of the assay: HPV1a E7 fragment binders on microarrays, primary screen, biochemical, small-molecule microarray, residues 44-93, 635 nm fluorescence (AID 1108).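 Further: E7 fragment applied at 1 µg/mL in TBST for 1 h at 4 C; score combines spot fluorescence with its signal to noise ratio.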 The settings on record: small-molecule microarray binding, fluorescence 635 nm; higher = more signal.
Assay [12] can be described thus: modulators of HCV replicon luciferase signal, primary screen, HCV replication inhibitor project, Huh7 cells, luciferase reporter (AID 1109).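 Further: huh7 hepatoma cells harbouring a luciferase neomycin HCV replicon reporter; luciferase luminescence as measure of HCV replicon replication; test concentration not given here.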 The settings on record: 48 h, higher = more signal. A general note: A replicon is a self-replicating genome or part of one, used to study replication in cells.
For assay [13], the target named is Left-right determination factor 2 (Homo sapiens) (UniProt O00292). The experiment in a line: LEFTY2 binders on small-molecule microarrays, primary screen, biochemical, small-molecule microarray, 635 nm fluorescence scan (AID 1110). The settings on record: LEFTY2 binding, higher = more signal.
Chain of Left-right determination factor 2 (Homo sapiens) (O00292 whole entry, looked up): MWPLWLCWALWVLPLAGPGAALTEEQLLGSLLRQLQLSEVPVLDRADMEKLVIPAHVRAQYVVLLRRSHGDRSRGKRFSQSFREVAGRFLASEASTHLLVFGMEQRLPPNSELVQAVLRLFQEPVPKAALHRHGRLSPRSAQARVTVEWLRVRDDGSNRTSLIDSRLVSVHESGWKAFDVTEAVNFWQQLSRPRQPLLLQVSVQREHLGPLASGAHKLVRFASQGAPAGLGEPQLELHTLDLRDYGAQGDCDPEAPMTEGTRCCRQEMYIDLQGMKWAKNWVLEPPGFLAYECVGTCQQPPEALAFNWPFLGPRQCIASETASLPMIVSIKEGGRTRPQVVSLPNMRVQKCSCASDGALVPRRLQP
Assay [14] has as its target Calmodulin-1 (Homo sapiens) (UniProt P0DP23). Nature of the assay: CALM1 binders on microarrays, EGTA buffer, profiling panel, biochemical, small-molecule microarray, Cy5-labelled CALM1 (AID 1111).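 Further: labelled calmodulin applied in Tris saline Tween buffer holding calcium plus EGTA and DTT.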 The settings on record: Cy5-CALM1 binding fluorescence, higher = more signal.
Assay [15] shares this target. Nature of the assay: calcium-bound CALM1 binders on microarrays, profiling panel, artefact control for SMM control-protein annotation, biochemical, small-molecule microarray, Cy5-labelled CALM1, plus calcium (AID 1112).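 Further: score merges spot fluorescence with signal to noise from triplicate slides.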 The settings on record: Cy5-CALM1 binding fluorescence, higher = more signal.
Assay [16] is described as follows: small-molecule microarray binders of probe aWnt5a, primary screen, biochemical, biotinylated probe, 635/667 nm fluorescence (AID 1113).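 Further: score merges 667 nm fluorescence intensity with signal-to-noise per printed feature.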 The settings on record: higher = more signal.
A short description of assay [17]: small-molecule microarray binders of probe aShh, primary screen, biochemical, biotinylated probe, 635/667 nm fluorescence (AID 1114).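 Further: probe is biotin-labelled aShh protein from a stem cell growth factor screen; measures binding of labelled protein to compounds printed on the slide; score merges feature fluorescence at 667 nm with signal-to-noise.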 The settings on record: higher = more signal.
The nature of assay [18]: small-molecule microarray binders of probe aNog, primary screen, biochemical, biotinylated probe, 635/667 nm fluorescence (AID 1115).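 Further: probe is biotinylated aNog protein used at 0.15 µg/mL for 1 h at 4 C; z-score combines 667 nm fluorescence of each spot with its signal to noise.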 The settings on record: higher = more signal.
Assay [19] deals with Torsin-1A-interacting protein 1 (Homo sapiens) (UniProt Q5JTV8). The experiment in a line: LAP1 binders from COS7 cell lysate, primary screen, small-molecule microarray, 635/667 nm fluorescence (AID 1116). The settings on record: COS7-hLAP1 lysate binding, 635 nm fluorescence, higher = more signal.
Chain of Torsin-1A-interacting protein 1 (Homo sapiens) (Q5JTV8 whole entry, looked up): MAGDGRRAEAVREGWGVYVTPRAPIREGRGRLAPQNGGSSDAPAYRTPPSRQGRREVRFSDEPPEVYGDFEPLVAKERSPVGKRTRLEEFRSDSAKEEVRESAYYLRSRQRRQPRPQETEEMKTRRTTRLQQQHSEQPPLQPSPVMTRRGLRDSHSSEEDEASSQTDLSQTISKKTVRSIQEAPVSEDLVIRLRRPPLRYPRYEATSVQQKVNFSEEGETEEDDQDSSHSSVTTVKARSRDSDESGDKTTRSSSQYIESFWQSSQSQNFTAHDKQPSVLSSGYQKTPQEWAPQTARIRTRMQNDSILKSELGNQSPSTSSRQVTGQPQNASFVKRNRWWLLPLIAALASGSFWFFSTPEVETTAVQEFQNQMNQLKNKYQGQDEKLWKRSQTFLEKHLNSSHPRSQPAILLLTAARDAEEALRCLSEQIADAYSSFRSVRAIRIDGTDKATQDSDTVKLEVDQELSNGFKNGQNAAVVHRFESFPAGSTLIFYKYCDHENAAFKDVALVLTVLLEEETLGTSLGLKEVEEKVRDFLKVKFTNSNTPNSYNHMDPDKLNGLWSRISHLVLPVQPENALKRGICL
The target of assay [20] is Alpha-bungarotoxin (Bungarus multicinctus) (UniProt P60615). The experiment in a line: alpha-bungarotoxin binders on microarray, profiling panel, artefact control for SMM control protein annotation, biochemical, small-molecule microarray, Alexa647 label, 635/667 nm fluorescence (AID 1117). The settings on record: alpha-BTX-A647 binding fluorescence, higher = more signal.
Chain of Alpha-bungarotoxin (Bungarus multicinctus) (P60615 whole entry, looked up): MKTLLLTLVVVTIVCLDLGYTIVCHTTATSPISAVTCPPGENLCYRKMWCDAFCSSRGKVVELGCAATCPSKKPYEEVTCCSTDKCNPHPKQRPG

Active and inactive are the calls of the source.

Chain of Dickkopf-related protein 1 (Homo sapiens) (O94907 whole entry, looked up): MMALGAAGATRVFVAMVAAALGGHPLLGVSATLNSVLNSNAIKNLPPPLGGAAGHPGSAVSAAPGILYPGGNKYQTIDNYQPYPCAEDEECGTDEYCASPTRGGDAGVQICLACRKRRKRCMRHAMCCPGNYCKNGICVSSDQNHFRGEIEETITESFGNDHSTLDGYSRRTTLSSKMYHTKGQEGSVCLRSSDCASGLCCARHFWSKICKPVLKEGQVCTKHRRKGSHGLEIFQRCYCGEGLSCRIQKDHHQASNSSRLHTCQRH

`C=C(CCCC)/C(=C/C[C@H](OC(C)=O)c1ccccc1OCCO)c1cnc2ccccc2c1`: the composite z-score is 0.593 in [1]; -0.278 in [2]; -0.114 in assay [3]; 0.931 in assay [5]; -0.0183 in assay [6]; 0.0674 in [7]. In addition, the composite z-score in assay [8] was 0.747; in assay [9], 0.277; in assay [10] it was 1.52; in assay [11], 0.984; in assay [13], 0.0641; in assay [14], -0.0602. In addition, the composite z-score is -0.796 in assay [15]; -0.0718 in [16]; -0.0709 in [17]; -0.327 in assay [18]; 0.469 in [19]; 0.887 in [20]. In addition, the z-score in assay [4] was 1.81 (inactive); in [12], -2.75.
With `COC(=O)[C@@]1(Cc2ccccc2)[C@H]2c3cc(C(=O)N(C)C)n(CCc4c[nH]c5ccc(O)cc45)c3C[C@H]2CN1C(=O)c1ccccc1`, the composite z-score in [1] was 0.0625; in assay [2] it was 0.665; in assay [3], 1.2; in [5], 0.288; in assay [6] it was 0.435; in assay [7], 0.121. For the same molecule, the composite z-score is 0.594 in assay [8]; -0.0414 in assay [9]; 1.3 in [10]; 1.32 in assay [11]; -0.119 in [13]; 1.2 in [14]. For the same molecule, the composite z-score in assay [15] is 0.0493; in assay [16], 0.0031; in assay [17], -0.0146; in assay [18] it was 0.843; in assay [19], 1.48; in [20], 0.194. In addition, the z-score in assay [4] is -1.99 (inactive); in [12] it was -2.07.
For the molecule `CCOC(=O)C1=CC[C@H]2C(=O)N(c3ccccc3)C(=O)[C@@H]12`, the composite z-score is 1.67 in assay [1]; 0.143 in assay [2]; 0.0364 in [3]; 1.19 in assay [5]; 0.571 in assay [6]; 0.55 in assay [7]. In addition, the composite z-score turned out to be 1.01 in [8]; 0.56 in [9]; 0.304 in assay [10]; 1.51 in [11]; 0.791 in assay [13]; 0.802 in assay [14]. The composite z-score in assay [15] was -0.513; in [16], 0.027; in assay [17] it was -0.0793; in assay [18], 1.15; in assay [19] it was 1.14; in [20] it was 0.203. Also, the z-score in assay [4] was 0.406 (inactive); in [12], -1.36.
For `C=C(CCCC)C(=O)CC[C@@H](OC(C)=O)c1ccc(CO)o1`, the composite z-score in [1] is 1.24; in assay [2], -0.269; in assay [3], -0.457; in [5] it was 1.12; in assay [6] it was 0.179; in assay [7], -0.353. Moreover, the composite z-score in assay [8] was 0.523; in assay [9] it was 0.0693; in assay [10] it was 0.945; in [11], 0.0497; in assay [13] it was 0.523; in [14], -0.854. For the same molecule, the composite z-score in assay [15] was -1.12; in assay [16] it was -0.18; in assay [17], -0.206; in assay [18], 0.0417; in assay [19] it was 2.04; in [20], -0.217. The z-score in [4] was 0.251 (inactive); in assay [12], -1.21.
`CN1C(=O)C2C=CC(C(O)c3ccc(F)cc3)N(N(c3ccccc3)c3ccccc3)C2C1=O` (stereo not given): the composite z-score in assay [1] was 1.46; in assay [2] it was 0.303; in [3] it was 1.03; in assay [5], 0.103; in assay [6] it was 0.0581; in [7], -0.329. For the same molecule, the composite z-score in assay [8] was 0.549; in assay [9] it was -0.742; in assay [10], 0.984; in assay [11], 1.11; in assay [13], -0.698; in assay [14], 0.49. For the same molecule, the composite z-score in [15] is -0.235; in assay [16], -0.0236; in assay [17] it was -0.152; in [18] it was -0.55; in [19], 0.154; in assay [20], 0.633. In addition, the z-score was 1.9 (inactive) in [4] and -0.0952 in [12].
With `CO[C@H]1O[C@H](CO)[C@@H](OC(=O)Nc2ccccc2)[C@@H]2OC(=O)[C@@H](Cc3ccc4ccccc4c3)C/C=C/C[C@H](Cc3ccc4ccccc4c3)C(=O)O[C@@H]12`, the composite z-score in assay [1] stood at 1.08; in [2] it was 0.134; in assay [3], 0.402; in assay [5] it was 1.08; in assay [6], 0.899; in [7], 0.204. Besides, the composite z-score is 0.531 in assay [8]; -0.112 in [9]; 0.962 in assay [10]; 0.601 in [11]; 0.0985 in assay [13]; 0.697 in [14]. Besides, the composite z-score in assay [15] was -0.56; in [16] it was -0.006; in assay [17] it was -0.237; in [18] it was 1.3; in [19], 1.72; in assay [20], 0.322. Further, the z-score in assay [4] was -0.916 (inactive); in assay [12], -2.92.

Values taken from PubChem BioAssay.
